This passage reports morphology score and SARS-CoV-2 infection rate results from the supplement of paper PMC13380429.

For assay [1], the system named is Vero E6 infected with SARS-CoV-2. Nature of the assay: morphology score (similarity to uninfected cells); higher = more like uninfected cells. The note with it: 24 h.
The test system is the same in assay [2]. The assay is described as follows: SARS-CoV-2 infection rate relative to infected DMSO; higher = more infection, active = 60 or less. The note with it: 24 h.

Regarding `CO[C@H]1O[C@@H]2O[C@@]3(C)CC[C@H]4[C@H](C)CC[C@@H]([C@H]1C)[C@@]24OO3` [artemether] (10 µM), the morphology score in assay [1] is 0.0275. Moreover, in assay [2], the SARS-CoV-2 infection rate is 105% (inactive).
In assay [1], `COc1ccc(CNC(=O)c2sc3nc(C)cc(C)c3c2N)cc1` (10 µM) showed a morphology score of -0.0124. Besides, the SARS-CoV-2 infection rate in assay [2] was 104% (inactive).
Regarding `CCOC(=O)[C@@H](N)CCC(=O)N[C@@H](CSCc1ccccc1)C(=O)N[C@@H](C(=O)OCC)c1ccccc1` [ezatiostat] (10 µM), in assay [1], the morphology score was 0.202. Besides, the SARS-CoV-2 infection rate in assay [2] was 78.5% (inactive).
With `CC(=O)SC[C@@H](Cc1ccccc1)C(=O)NCC(=O)OCc1ccccc1` (racemic) [racecadotril] (10 µM), in assay [1], the morphology score stood at 0.0461. The SARS-CoV-2 infection rate in assay [2] is 110% (inactive).
As to `Cc1cc(NC(=O)NCCN2CCC(O)(Cc3ccccc3)CC2)c2ccccc2n1` [palosuran] (10 µM), the morphology score in assay [1] is -0.00351. Further, the SARS-CoV-2 infection rate in assay [2] was 112% (inactive).
As to `CNc1nc(NCc2ccc(NS(C)(=O)=O)cc2Cl)cc(-c2ccccn2)n1` (10 µM), in assay [1], the morphology score turned out to be 0.193. Also, the SARS-CoV-2 infection rate in assay [2] was 97.5% (inactive).
`CN(CCCN1c2ccccc2CCc2ccccc21)CC(=O)c1ccc(Cl)cc1` [lofepramine] (10 µM): the morphology score in assay [1] was -0.0945. For the same compound, the SARS-CoV-2 infection rate in assay [2] was 114% (inactive).
The matching figures for `CCOC(=O)c1ncn2c1CN(C)C(=O)c1cc(F)ccc1-2` [flumazenil] (10 µM): 0.0898 and 88.5% (inactive).
In turn, `CC(=O)Oc1ccccc1C(=O)O` [aspirin] (10 µM) came in with a morphology score in assay [1] of -0.027. Besides, the SARS-CoV-2 infection rate in assay [2] was 98% (inactive).
Take `Cn1cc([S+](C)[O-])c(=O)c2ccc(F)cc21` (stereo unspecified) [flosequinan] (10 µM): the morphology score in assay [1] worked out at 0.195. Moreover, in assay [2], the SARS-CoV-2 infection rate is 96.5% (inactive).
`O=C(CCCN1CCN(c2ccccn2)CC1)c1ccc(F)cc1` [azaperone] (10 µM) had a morphology score in assay [1] of 0.13. The SARS-CoV-2 infection rate in assay [2] is 83% (inactive).
The matching figures for `Cc1[nH]cnc1-c1ccc(Cl)cc1` [lofemizole] (10 µM): -0.0942 and 102% (inactive).
`CC(=O)c1cnc2ccc(-c3cc(Cl)c(O)c(Cl)c3)nc2c1N[C@H]1CC[C@H](CN(C)C)CC1` (0.833333 µM) gave a morphology score in assay [1] of 0.294. The SARS-CoV-2 infection rate in assay [2] is 96% (inactive).
In assay [1], `Cn1cc(CCn2cnc(-c3cnn(C)c3)c2-c2ccc(C#N)cc2)cn1` (10 µM) had a morphology score of 0.0344. For the same compound, the SARS-CoV-2 infection rate in assay [2] was 97% (inactive).
In assay [1], `CCCCC(=O)OCC(=O)[C@]1(O)Cc2c(O)c3c(c(O)c2[C@@H](O[C@H]2C[C@H](NC(=O)C(F)(F)F)[C@H](O)[C@H](C)O2)C1)C(=O)c1c(OC)cccc1C3=O` [valrubicin] (0.833333 µM) showed a morphology score of 0.122. The SARS-CoV-2 infection rate in assay [2] was 97% (inactive).
In assay [1], `CC(C)(C)NC(=O)[C@@H]1CN(Cc2cccnc2)CCN1C[C@@H](O)C[C@@H](Cc1ccccc1)C(=O)N[C@H]1c2ccccc2C[C@H]1O` [indinavir] (10 µM) displayed a morphology score of 0.0426. Also, the SARS-CoV-2 infection rate in assay [2] is 110% (inactive).
The matching figures for `Cc1nc(Nc2n[nH]c3c2CN(C(=O)N[C@H](CN(C)C)c2ccccc2)C3(C)C)c2sccc2n1` (10 µM): -0.232 and 111% (inactive).
The compound `CCCCCNC(=N)N/N=C/c1c[nH]c2ccc(OC)cc12` [tegaserod] (10 µM) registered a morphology score in assay [1] of 0.0727. For the same compound, in assay [2], the SARS-CoV-2 infection rate is 100% (inactive).
Take `C[C@H](CCC(=O)O)[C@H]1CC[C@H]2[C@@H]3C(=O)C[C@@H]4CC(=O)CC[C@]4(C)[C@H]3CC(=O)[C@]12C` [dehydrocholate-acid] (10 µM): in assay [1], the morphology score came out at 0.231. In addition, the SARS-CoV-2 infection rate in assay [2] is 94.8% (inactive).
In turn, `Cc1cc2ncc(C(=O)NCC(C)(C)NCC(=O)N3CCC[C@H]3C#N)cn2n1` [anagliptin] (10 µM) returned a morphology score in assay [1] of -0.112. Moreover, the SARS-CoV-2 infection rate in assay [2] was 110% (inactive).
In assay [1], `CNc1cc2c(Nc3cccc(Br)c3)ncnc2cn1` (10 µM) returned a morphology score of -0.276. In assay [2], the SARS-CoV-2 infection rate is 112% (inactive).
For `CC(C)C[C@H](NC(=O)N1CCCCCC1)C(=O)N[C@H](Cc1cn(C)c2ccccc12)C(=O)N[C@H](Cc1ccccn1)C(=O)O` (10 µM), in assay [1], the morphology score is 0.257. In assay [2], the SARS-CoV-2 infection rate is 100% (inactive).
The matching figures for `O=C(NOCCO)c1cc(CN2OCCCC2=O)c(F)c(F)c1Nc1ccc(I)cc1F` (0.833333 µM): -0.175 and 96.5% (inactive).
For the compound `CC(C)(C)c1cc(C=C(C#N)C#N)cc(C(C)(C)C)c1O` [tyrphostin-A9] (0.833333 µM), the morphology score in assay [1] was 0.116. The SARS-CoV-2 infection rate in assay [2] is 80.5% (inactive).
`CC(C)NCC(O)COc1cccc2[nH]ccc12` (stereo unspecified) [pindolol] (10 µM): the morphology score in assay [1] came out at 0.0938. In assay [2], the SARS-CoV-2 infection rate is 104% (inactive).
Consider `N[C@H](CO)C(=O)O` [D-serine] (10 µM), for which, in assay [1], the morphology score was 0.0301. In addition, the SARS-CoV-2 infection rate in assay [2] was 104% (inactive).
Regarding `COc1ccc2cc(C(C)C(=O)Oc3ccc(C(N)=S)cc3)ccc2c1` (stereo unspecified) (10 µM), in assay [1], the morphology score was 0.117. Besides, the SARS-CoV-2 infection rate in assay [2] is 97% (inactive).
In the case of `COc1ccc(C2CC(c3c(O)cc(C)oc3=O)=NCCS2)c(OC)c1` (stereo unspecified) (10 µM), in assay [1], the morphology score is 0.0127. Also, the SARS-CoV-2 infection rate in assay [2] is 101% (inactive).
